± gives the standard deviation of the averaged measurements. Over roughly 33,000 sequences, “E-score (dimensionless, -0.5 to 0.5)” has its median near -0.049; the highest 2% begin near 0.37. For the sample, the highest values were picked, then their nearest neighbours and some sequences at random.

This test has as its system T1, PmTbr T-box DNA-binding domain (GST fusion).
T1 sequence: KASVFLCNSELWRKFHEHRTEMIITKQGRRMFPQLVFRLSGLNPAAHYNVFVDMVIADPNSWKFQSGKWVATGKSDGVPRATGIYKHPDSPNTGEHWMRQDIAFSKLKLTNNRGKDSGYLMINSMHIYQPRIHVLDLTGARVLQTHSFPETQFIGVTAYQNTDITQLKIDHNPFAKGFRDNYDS
The test is described as follows: PBM E-score of 8-mer (E-score (dimensionless, -0.5 to 0.5)); Tbr is Tbrain of the sea star Patiria miniata (Pm) or the sea urchin Strongylocentrotus purpuratus (Sp); higher = stronger binding preference. Conditions: the construct has about 5 more residues each side. Summed up:
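Expression of GST-fused Tbr T-box DNA-binding domains, each holding the full T-box plus roughly five flanking residues, was carried out in BL21 E. coli at 20 °C, with purification by glutathione affinity chromatography. Universal Agilent arrays made double-stranded by primer extension were incubated with the protein at 200 nM in PBS (pH 7.5), then scanned and quantified. All ungapped 8-mers were scored from probe intensities, and each received an enrichment E-score from the Universal PBM Analysis Suite, averaged over duplicate arrays.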
With ACTAACAC, the “PBM E-score of 8-mer” value was found to be 0.412 ± 0.007.

For ACTAGGTG, the “PBM E-score of 8-mer” value is 0.425 ± 0.012.

Consider ATGTCAAG, for which the “PBM E-score of 8-mer” value was -0.0802 ± 0.059.

Turning to ACACCTGA, the “PBM E-score of 8-mer” value is 0.4657 ± 0.0021.

In the case of ACTCTTCT, the “PBM E-score of 8-mer” value came out at -0.264 ± 0.02.

As to CAGTGTTA, the “PBM E-score of 8-mer” value amounted to 0.322 ± 0.0036.

As for TAAGTCTA, the “PBM E-score of 8-mer” value is -0.0537 ± 0.026.

Turning to CGTTGTTA, the “PBM E-score of 8-mer” value amounted to 0.157 ± 0.043.

Consider GCACCTAC, for which the “PBM E-score of 8-mer” value stood at 0.382 ± 0.0042.

For the sequence AACGAGTC, the “PBM E-score of 8-mer” value is -0.154 ± 0.018.

CACCTTCC: the “PBM E-score of 8-mer” value came out at 0.4461 ± 0.0012.

Take CAGGTGTA: the “PBM E-score of 8-mer” value was determined as 0.3628 ± 0.0011.

As to CGCGACAC, the “PBM E-score of 8-mer” value turned out to be 0.375 ± 0.02.

In the case of AGGCTTGG, the “PBM E-score of 8-mer” value is -0.2 ± 0.011.

For CTACAGAG, the “PBM E-score of 8-mer” value was found to be -0.187 ± 0.022.

For AGGTTTGG, the “PBM E-score of 8-mer” value is -0.19 ± 0.043.

With GTGCTAAC, the “PBM E-score of 8-mer” value was 0.453 ± 0.0072.

AAGAAGTC: the “PBM E-score of 8-mer” value was 0.0125 ± 0.0032.

In the case of CAGCACAG, the “PBM E-score of 8-mer” value came out at -0.0973 ± 0.029.

For AGATTCGG, the “PBM E-score of 8-mer” value came out at -0.173 ± 0.036.

For ACACTTCC, the “PBM E-score of 8-mer” value stood at 0.428 ± 0.016.

In the case of AGACCCCT, the “PBM E-score of 8-mer” value was -0.245 ± 0.086.

As for CTTCTATA, the “PBM E-score of 8-mer” value is -0.287 ± 0.067.

Turning to GCCGACCC, the “PBM E-score of 8-mer” value is -0.256 ± 0.038.

For CACCTTCA, the “PBM E-score of 8-mer” value amounted to 0.436 ± 0.0071.

Take AGTGCCAA: the “PBM E-score of 8-mer” value came to 0.3809 ± 0.0024.

For the sequence AGTGTCGC, the “PBM E-score of 8-mer” value was 0.415 ± 0.019.

Consider ACGCGCGG, for which the “PBM E-score of 8-mer” value is 0.19 ± 0.031.

Consider CCCACTTC, for which the “PBM E-score of 8-mer” value is 0.1799 ± 0.00066.

On to AGCACCTC, for which the “PBM E-score of 8-mer” value was found to be 0.4279 ± 0.0012.

For the sequence CTGGTGTC, the “PBM E-score of 8-mer” value is 0.341 ± 0.023.

Consider GCACATCC, for which the “PBM E-score of 8-mer” value is 0.136 ± 0.038.

In the case of GCTCTAGA, the “PBM E-score of 8-mer” value was -0.268 ± 0.07.

CCCGGTCG: the “PBM E-score of 8-mer” value was -0.111 ± 0.059.

As to AAGGTGGG, the “PBM E-score of 8-mer” value amounted to 0.221 ± 0.026.

In the case of GCCGACAC, the “PBM E-score of 8-mer” value amounted to 0.382 ± 0.03.

On to CCATTAAA, for which the “PBM E-score of 8-mer” value amounted to -0.239 ± 0.0035.

As to CTGAGAAA, the “PBM E-score of 8-mer” value was determined as 0.00608 ± 0.019.

Turning to CGCACCAG, the “PBM E-score of 8-mer” value was 0.2978 ± 0.0014.

As for CTAGGCCC, the “PBM E-score of 8-mer” value is -0.274 ± 0.082.

For the sequence GAGAACCC, the “PBM E-score of 8-mer” value worked out at -0.0803 ± 0.011.

With CTTTCGCA, the “PBM E-score of 8-mer” value is 0.411 ± 0.015.

In the case of CGCAGGCC, the “PBM E-score of 8-mer” value was found to be -0.171 ± 0.036.

GGGTGCAA: the “PBM E-score of 8-mer” value was 0.31 ± 0.0046.

Turning to CTGAGCAC, the “PBM E-score of 8-mer” value was 0.0183 ± 0.04.

Consider ACTAGACC, for which the “PBM E-score of 8-mer” value was -0.3241 ± 0.0027.

For AAACCTGT, the “PBM E-score of 8-mer” value was 0.0415 ± 0.013.

Turning to AATCGCAG, the “PBM E-score of 8-mer” value was determined as 0.0445 ± 0.062.

Turning to CAAGTGCG, the “PBM E-score of 8-mer” value came out at 0.389 ± 0.015.

As to CTCGAAGC, the “PBM E-score of 8-mer” value stood at -0.0159 ± 0.011.

For AGTATGCG, the “PBM E-score of 8-mer” value was -0.0996 ± 0.096.

Turning to CCACACCG, the “PBM E-score of 8-mer” value is 0.134 ± 0.063.

With CGGTGAGA, the “PBM E-score of 8-mer” value is 0.236 ± 0.0071.

Regarding ACAGATGA, the “PBM E-score of 8-mer” value was 0.00068 ± 0.05.

With CGCCCTAC, the “PBM E-score of 8-mer” value is -0.103 ± 0.061.

With CTTCGCTC, the “PBM E-score of 8-mer” value is 0.00268 ± 0.066.

In the case of AAAAGTGT, the “PBM E-score of 8-mer” value stood at 0.413 ± 0.015.

Take CCGGAGAA: the “PBM E-score of 8-mer” value came out at -0.00469 ± 0.1.

Consider AAATAGGG, for which the “PBM E-score of 8-mer” value was -0.0426 ± 0.12.

Consider GCCTACCA, for which the “PBM E-score of 8-mer” value worked out at 0.015 ± 0.093.

In the case of TATGATGA, the “PBM E-score of 8-mer” value was -0.156 ± 0.037.

Take AGAGCATC: the “PBM E-score of 8-mer” value is -0.226 ± 0.1.

As to ATTCACCA, the “PBM E-score of 8-mer” value turned out to be 0.0566 ± 0.052.

Take CACCTACA: the “PBM E-score of 8-mer” value turned out to be 0.407 ± 0.013.

Take ACCTCTTG: the “PBM E-score of 8-mer” value stood at 0.138 ± 0.027.

GCCAACAC: the “PBM E-score of 8-mer” value was 0.354 ± 0.0042.

In the case of ATCAATAA, the “PBM E-score of 8-mer” value was -0.279 ± 0.033.

Regarding ACCATGGC, the “PBM E-score of 8-mer” value was -0.0471 ± 0.08.

With AATCTAAA, the “PBM E-score of 8-mer” value was -0.0399 ± 0.05.

Take CTCCCCAA: the “PBM E-score of 8-mer” value was determined as -0.12 ± 0.0034.

Regarding CTCCTTGC, the “PBM E-score of 8-mer” value is -0.127 ± 0.067.

With CTTCCACA, the “PBM E-score of 8-mer” value came out at 0.151 ± 0.069.

For the sequence CACGTCCG, the “PBM E-score of 8-mer” value came out at 0.26 ± 0.0099.

Take CCCACCCG: the “PBM E-score of 8-mer” value stood at 0.105 ± 0.0088.

For CTTTTAGC, the “PBM E-score of 8-mer” value is 0.22 ± 0.074.

Regarding GATTGTCA, the “PBM E-score of 8-mer” value was 0.298 ± 0.0064.

Consider GGACACAC, for which the “PBM E-score of 8-mer” value was 0.101 ± 0.0014.

Take CAACACCA: the “PBM E-score of 8-mer” value came out at 0.392 ± 0.015.

On to GCTCACAC, for which the “PBM E-score of 8-mer” value is 0.424 ± 0.01.

With TGTGCAAA, the “PBM E-score of 8-mer” value is 0.197 ± 0.043.

As to CTAGGTGC, the “PBM E-score of 8-mer” value stood at 0.403 ± 0.008.

On to CTGGTGCC, for which the “PBM E-score of 8-mer” value stood at 0.128 ± 0.018.

With CAGGCTTA, the “PBM E-score of 8-mer” value was -0.197 ± 0.047.

Consider GCAATTCA, for which the “PBM E-score of 8-mer” value came to 0.0777 ± 0.042.

Regarding GTCCATGA, the “PBM E-score of 8-mer” value is -0.052 ± 0.031.

Regarding ATCAGAAG, the “PBM E-score of 8-mer” value amounted to -0.0178 ± 0.033.

As for CACAACAA, the “PBM E-score of 8-mer” value was found to be 0.278 ± 0.0061.

As to TATGGTGA, the “PBM E-score of 8-mer” value was 0.074 ± 0.043.

In the case of AATTCGCT, the “PBM E-score of 8-mer” value was 0.00911 ± 0.0077.

With AAGGGATT, the “PBM E-score of 8-mer” value turned out to be -0.212 ± 0.11.

GTGACACA: the “PBM E-score of 8-mer” value worked out at 0.416 ± 0.0096.

On to AAAAGTGC, for which the “PBM E-score of 8-mer” value is 0.2475 ± 0.00082.

Consider TAGTGTGA, for which the “PBM E-score of 8-mer” value came to 0.446 ± 0.0044.

For the sequence CAACTGAG, the “PBM E-score of 8-mer” value was 0.0533 ± 0.042.

Take GCTCAATA: the “PBM E-score of 8-mer” value is -0.0299 ± 0.077.

In the case of ATGCGTCA, the “PBM E-score of 8-mer” value amounted to 0.161 ± 0.013.

For CTTTCACC, the “PBM E-score of 8-mer” value is 0.14 ± 0.034.

In the case of AACCTCTC, the “PBM E-score of 8-mer” value was -0.0958 ± 0.093.

On to ACGGAAAT, for which the “PBM E-score of 8-mer” value is -0.189 ± 0.071.

Take CGAAATTC: the “PBM E-score of 8-mer” value is 0.0215 ± 0.011.

Regarding CAACCGTG, the “PBM E-score of 8-mer” value is 0.216 ± 0.013.

Consider ACGAAACG, for which the “PBM E-score of 8-mer” value is 0.16 ± 0.01.

As to CACACCCC, the “PBM E-score of 8-mer” value is 0.416 ± 0.013.

On to AGTGACGA, for which the “PBM E-score of 8-mer” value was found to be 0.358 ± 0.016.

GGCTTAAA: the “PBM E-score of 8-mer” value was -0.302 ± 0.016.

Regarding ACTCCTTC, the “PBM E-score of 8-mer” value amounted to 0.0419 ± 0.014.

Take ATGTGACC: the “PBM E-score of 8-mer” value was 0.112 ± 0.052.

For the sequence ACACCTAG, the “PBM E-score of 8-mer” value came to 0.462 ± 0.0066.

As to GTCCCCTA, the “PBM E-score of 8-mer” value amounted to -0.175 ± 0.076.

Consider ATGGGTAC, for which the “PBM E-score of 8-mer” value is -0.173 ± 0.035.

Values taken from the supplement of paper PMC4166925.
